This is an account of results in PubChem BioAssay.

Active and inactive are the calls of the source. Unless noted, the rule behind the calls is not given here.

A short description of experiment [1]: compounds binding Alexa647 anti-His antibody – biochemical, small-molecule microarray, 635 nm fluorescence, artefact control for SMM control protein annotation, primary screen (AID 1128).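 Note: score merges feature fluorescence with signal-to-noise for each printed compound spot.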 Particulars: higher = more signal.
Experiment [2] relates to Human papillomavirus type 1a E7 protein (residues 1-88). Put plainly: HPV1a E7 small-molecule binders, primary screen, biochemical, small-molecule microarray, residues 1-88, 635 nm (AID 1129). Particulars: small-molecule microarray binding, fluorescence 635 nm; higher = more signal.
Experiment [3] concerns the target Focal adhesion kinase 1 (Homo sapiens) (UniProt Q05397). Description: PTK2 protein binding on printed compound slides – biochemical, small-molecule microarray, 635/667 nm fluorescence, BSA, DTT, primary screen (AID 1130).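 Note: composite of spot emission at 667 nm and signal to noise over triplicate slides.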 The following applies: 635 nm fluorescence, higher = more signal.
Experiment [4] deals with Fibrinogen (Alexa647-labelled). Description: Alexa647-fibrinogen binding to printed small molecules – biochemical, small-molecule microarray, 635/667 nm fluorescence, artefact control for SMM control-protein annotation, profiling panel (AID 1131).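 Note: z-score merges 667 nm fluorescence with per-spot signal-to-noise over triplicate slides.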 The following applies: fibrinogen-A647 binding fluorescence, higher = more signal.
For experiment [5], the target named is Follistatin (Homo sapiens) (UniProt P19883). Description: FST protein binding to printed compounds – biochemical, small-molecule microarray, 635/667 nm fluorescence, primary screen (AID 1132). Particulars: 635 nm fluorescence, higher = more signal.
Sequence of Follistatin (Homo sapiens) (P19883 whole entry, looked up): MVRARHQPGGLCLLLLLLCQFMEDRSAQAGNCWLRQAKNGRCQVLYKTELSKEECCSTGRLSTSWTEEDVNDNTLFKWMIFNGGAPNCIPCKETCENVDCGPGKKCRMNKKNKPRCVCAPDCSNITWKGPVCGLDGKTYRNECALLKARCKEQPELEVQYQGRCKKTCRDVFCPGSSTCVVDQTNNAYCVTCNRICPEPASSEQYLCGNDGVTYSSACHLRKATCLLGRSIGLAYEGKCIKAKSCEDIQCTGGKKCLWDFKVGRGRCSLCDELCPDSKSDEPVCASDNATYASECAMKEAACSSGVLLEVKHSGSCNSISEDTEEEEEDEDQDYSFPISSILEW
Experiment [6] addresses Fibroblast growth factor 2 (Homo sapiens) (UniProt P09038). Description: basic fibroblast growth factor binding to printed compounds – biochemical, small-molecule microarray, 635/667 nm fluorescence, primary screen (AID 1133). Particulars: FGF2, fluorescence 635/667, higher = more signal.
The nature of experiment [7]: JC-1 mitochondrial potential readout, lung cancer cells – cell-based, A549, JC-1 fluorescence, basal, 24 h, 100 nL, profiling panel (AID 1138).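 Note: A549 lung adenocarcinoma cells under basal conditions with no added stimulus; test concentration not given here.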 Particulars: higher = more signal.
In experiment [8] the test system is Lefty1. Put plainly: Lefty1 protein binding to printed compounds – biochemical, small-molecule microarray, 635/667 nm fluorescence, primary screen (AID 1139). Particulars: fluorescence 635/667, higher = more signal.
Experiment [9] deals with wheat germ agglutinin (Triticum aestivum), Alexa647-labelled. Put plainly: Alexa647-WGA lectin binding to printed small molecules – biochemical, small-molecule microarray, 635/667 nm fluorescence, artefact control for SMM control-protein annotation, profiling panel (AID 1140).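 Note: score merges 667 nm feature emission with signal to noise over triplicate slides.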 The following applies: WGA-A647 binding, 635 nm fluorescence, higher = more signal.
The target in experiment [10] is Luciferin 4-monooxygenase (Photinus pyralis) (UniProt P08659). Put plainly: inhibition of purified Photinus pyralis luciferase – biochemical, luminescence, purified enzyme, 2006 set, primary screen (AID 1141).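 Note: cell-free assay with purified firefly luciferase at 100 ng per well in PBS; test concentration not given here.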 Particulars: purified firefly luciferase, SteadyGlo luminescence, 30 min; higher = more signal, called active from +8 up or from −8 down.
Sequence of Luciferin 4-monooxygenase (Photinus pyralis) (P08659 whole entry, looked up): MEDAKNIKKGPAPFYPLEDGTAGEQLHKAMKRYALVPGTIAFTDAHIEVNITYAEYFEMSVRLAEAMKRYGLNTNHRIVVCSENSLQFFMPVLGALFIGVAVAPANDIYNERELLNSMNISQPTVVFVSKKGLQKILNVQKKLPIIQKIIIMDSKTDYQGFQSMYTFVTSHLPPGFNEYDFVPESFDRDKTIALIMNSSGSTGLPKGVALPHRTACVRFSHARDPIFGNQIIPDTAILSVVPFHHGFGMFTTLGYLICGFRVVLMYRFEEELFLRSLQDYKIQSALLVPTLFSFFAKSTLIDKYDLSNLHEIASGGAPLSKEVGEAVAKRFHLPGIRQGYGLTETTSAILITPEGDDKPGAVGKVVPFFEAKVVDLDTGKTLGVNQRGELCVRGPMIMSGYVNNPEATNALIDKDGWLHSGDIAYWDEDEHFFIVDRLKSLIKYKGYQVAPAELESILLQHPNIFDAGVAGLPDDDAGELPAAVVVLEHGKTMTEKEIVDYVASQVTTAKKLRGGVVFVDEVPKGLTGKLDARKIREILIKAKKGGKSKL
Experiment [11] has as its system Wnt5a (protein binding on small-molecule microarray). Put plainly: small molecules binding Wnt5a protein – biophysical, small-molecule microarray, 635/667 nm fluorescence, primary screen (AID 1142).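 Note: fluorescence read at 667 nm with signal to noise per printed feature.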 The following applies: 635 nm fluorescence, higher = more signal.
The nature of experiment [12]: ATP-based viability of Huh7 replicon cells – cell-based, CellTiter-Glo luminescence, basal, 48 h, cytotoxicity control for HCV replication inhibitor project, primary screen (AID 1143).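 Note: Huh7 hepatoma cells carrying a hepatitis C replication reporter with no stimulus; test concentration not given here.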 The following applies: higher = more signal, called active from +8 up or from −8 down. Background: In antiviral work, replicon cells carry a viral genome segment that copies itself.
A short description of experiment [13]: Pseudomonas biofilm growth suppression – PAO1 strain, BacTiter-Glo luminescence, LB-PBS, primary screen (AID 1144). Particulars: P. aeruginosa PAO1 biofilm, 12 h, higher = more signal.
A short description of experiment [14]: basal CRE-LacZ reporter activity in PC12 – cell-based, unstimulated, primary screen (AID 1145). The following applies: no forskolin, luminescence, 4.5 h, higher = more signal, called active from +8 up or from −8 down.
Experiment [15] is described as follows: forskolin-driven CRE-LacZ activity in PC12 – cell-based, CRE-LacZ reporter, forskolin-stimulated, primary screen (AID 1146).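 Note: PC12 cells with 6xCRE LacZ reporter stimulated by forskolin 10 µM; beta-galactosidase reporter signal reflecting CREB driven transcription.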 Particulars: luminescence, 4.5 h, higher = more signal, called active from +8 up or from −8 down.
Experiment [16] has as its target Streptavidin (Streptomyces avidinii) (UniProt P22629). Description: compounds binding control protein streptavidin – biophysical, small-molecule microarray, 635/667 nm fluorescence, artefact control for SMM compound annotation, primary screen (AID 1147).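 Note: signal reflects streptavidin binding to arrayed compounds as a control protein.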 The following applies: higher = more signal.
The nature of experiment [17]: probe aInhba binding on compound microarray – biochemical, small-molecule microarray, 635/667 nm fluorescence, primary screen (AID 1148).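 Note: score merges 667nm spot fluorescence with signal-to-noise for antibody binding to printed compounds.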 Particulars: higher = more signal.
Experiment [18] has as its target Torsin-1A (Homo sapiens) (UniProt O14656). Put plainly: TOR1A wild-type binding on microarray – cell lysate, small-molecule microarray, lysate, 635/667 nm, primary screen (AID 1149). Particulars: COS7 hTOR1A-WT lysate, 635 nm fluorescence, higher = more signal.
The target is the same in experiment [19]. Put plainly: torsin A mutant lysate binding on microarrays – cell lysate, small-molecule microarray, COS7 lysate, 635/667 nm fluorescence, primary screen (AID 1150).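 Note: score pools 667 nm emission and signal to noise measuring lysate protein binding.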 Particulars: COS7 hTOR1A mutant lysate, 635 nm fluorescence, higher = more signal.
Experiment [20] deals with Sonic hedgehog protein (Shh). Description: Sonic hedgehog microarray binding compounds – biochemical, small-molecule microarray, 635/667 nm fluorescence, primary screen (AID 1151).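 Note: Shh protein binding to compounds spotted on small-molecule microarray slides; score combines spot fluorescence intensity with signal-to-noise across triplicate slides.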 The following applies: 635 nm fluorescence, higher = more signal.

Sequence of Fibroblast growth factor 2 (Homo sapiens) (P09038 whole entry, looked up): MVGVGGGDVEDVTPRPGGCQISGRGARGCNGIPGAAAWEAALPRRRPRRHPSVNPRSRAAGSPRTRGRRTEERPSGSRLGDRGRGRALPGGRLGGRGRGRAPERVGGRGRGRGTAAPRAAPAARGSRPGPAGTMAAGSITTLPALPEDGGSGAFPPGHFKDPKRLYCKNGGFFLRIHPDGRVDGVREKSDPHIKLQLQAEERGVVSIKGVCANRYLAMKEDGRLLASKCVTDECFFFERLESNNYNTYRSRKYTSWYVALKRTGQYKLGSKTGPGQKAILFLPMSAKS
Sequence of Torsin-1A (Homo sapiens) (O14656 whole entry, looked up): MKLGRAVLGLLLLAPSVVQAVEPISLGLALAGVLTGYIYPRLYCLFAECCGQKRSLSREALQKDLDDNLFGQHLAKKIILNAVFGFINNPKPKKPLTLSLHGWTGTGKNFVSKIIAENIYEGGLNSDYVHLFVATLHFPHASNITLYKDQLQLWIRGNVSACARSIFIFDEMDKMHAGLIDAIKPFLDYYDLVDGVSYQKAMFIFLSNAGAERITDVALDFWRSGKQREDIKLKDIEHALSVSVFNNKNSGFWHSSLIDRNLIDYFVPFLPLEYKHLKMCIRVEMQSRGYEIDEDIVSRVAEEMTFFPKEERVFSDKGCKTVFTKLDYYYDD
Sequence of Streptavidin (Streptomyces avidinii) (P22629 whole entry, looked up): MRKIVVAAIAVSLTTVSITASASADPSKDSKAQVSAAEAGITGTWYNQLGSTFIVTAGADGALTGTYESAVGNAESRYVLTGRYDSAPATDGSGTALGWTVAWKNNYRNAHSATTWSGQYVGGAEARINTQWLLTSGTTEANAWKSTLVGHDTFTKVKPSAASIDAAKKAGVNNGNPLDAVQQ
Sequence of Focal adhesion kinase 1 (Homo sapiens) (Q05397 whole entry, looked up): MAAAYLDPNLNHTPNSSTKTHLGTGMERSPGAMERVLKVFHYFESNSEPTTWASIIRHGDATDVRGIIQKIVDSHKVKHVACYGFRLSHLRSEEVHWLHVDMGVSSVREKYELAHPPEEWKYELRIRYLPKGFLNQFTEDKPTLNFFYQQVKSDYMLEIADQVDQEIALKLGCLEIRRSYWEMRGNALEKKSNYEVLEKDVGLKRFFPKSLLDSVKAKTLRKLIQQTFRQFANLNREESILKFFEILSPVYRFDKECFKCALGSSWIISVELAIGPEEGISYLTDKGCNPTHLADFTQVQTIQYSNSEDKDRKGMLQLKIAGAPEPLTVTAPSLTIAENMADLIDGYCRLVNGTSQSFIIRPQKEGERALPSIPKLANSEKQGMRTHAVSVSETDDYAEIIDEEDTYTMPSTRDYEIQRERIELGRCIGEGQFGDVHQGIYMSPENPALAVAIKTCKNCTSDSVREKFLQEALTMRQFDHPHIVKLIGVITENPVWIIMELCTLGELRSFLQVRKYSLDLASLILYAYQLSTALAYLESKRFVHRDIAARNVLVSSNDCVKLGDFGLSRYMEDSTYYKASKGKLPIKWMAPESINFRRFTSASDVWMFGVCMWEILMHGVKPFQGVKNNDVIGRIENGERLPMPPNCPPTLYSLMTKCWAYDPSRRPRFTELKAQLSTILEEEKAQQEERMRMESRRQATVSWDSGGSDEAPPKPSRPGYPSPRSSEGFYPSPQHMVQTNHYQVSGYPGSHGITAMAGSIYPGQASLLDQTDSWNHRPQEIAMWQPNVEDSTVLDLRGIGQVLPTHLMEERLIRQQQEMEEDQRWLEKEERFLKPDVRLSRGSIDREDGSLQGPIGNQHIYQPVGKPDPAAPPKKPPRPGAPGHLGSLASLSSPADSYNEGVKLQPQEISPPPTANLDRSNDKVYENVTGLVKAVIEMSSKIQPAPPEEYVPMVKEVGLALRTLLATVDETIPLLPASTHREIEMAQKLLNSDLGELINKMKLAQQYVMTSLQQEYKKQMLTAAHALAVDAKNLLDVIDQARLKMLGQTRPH

For `CC(C)(C)OC(=O)CC[C@]1(C(=O)O)N=C(c2ccc(OCCCO)cc2)O[C@H]1c1ccccc1`, the composite z-score in experiment [1] is 0.548; in experiment [2], 0.611; in [3], 0.0043; in experiment [4], 0.284; in [5] it was 0.329; in experiment [6], -0.236. The composite z-score is 0.0766 in [8]; 0.247 in experiment [9]; -0.221 in experiment [11]; 0.235 in experiment [16]; -0.102 in experiment [17]; -0.272 in experiment [18]. For the same compound, the composite z-score is 0.113 in [19] and -0.899 in experiment [20]. Further, the z-score was -0.132 in experiment [7]; 0.476 (inactive) in [10]; -1.48 (inactive) in [12]; -0.278 (inactive) in experiment [13]; -0.986 (inactive) in experiment [14]; -0.72 (inactive) in experiment [15].

With `O=C(CS)NCCCCCCNC(=O)[C@H]1C[C@H]2C(=O)N[C@@H](Cc3ccccc3)C(=O)N2[C@H]1c1cccc(OCCO)c1`, the composite z-score in [1] turned out to be 2.12; in experiment [2] it was 1.24; in [3], 0.127; in experiment [4], 0.93; in experiment [5], 1.39; in [6], 1.61. For the same compound, the composite z-score in [8] turned out to be 1.14; in experiment [9], 0.772; in experiment [11], 1.02; in experiment [16], 1.22; in experiment [17], 0.177; in [18], 0.78. Further, the composite z-score was found to be 1.06 in [19] and 1.72 in experiment [20]. Besides, the z-score in [7] was -0.66; in [10], -1.91 (inactive); in experiment [12], 0.0054 (inactive); in experiment [13], -0.885 (inactive); in experiment [14] it was 0.285 (inactive); in [15], -0.579 (inactive).

With `NC(=O)NCC#Cc1ccc2c(c1)[C@]1(C(=O)N2)[C@H](C(=O)Nc2nc3ccccc3s2)[C@H]2C(=O)O[C@H](c3ccccc3)[C@H](c3ccccc3)N2[C@@H]1c1ccc(O)cc1`, the composite z-score is -0.198 in experiment [1]; 0.52 in [2]; 0.286 in [3]; 0.629 in experiment [4]; 1.28 in experiment [5]; 0.651 in [6]. The composite z-score was found to be 0.383 in experiment [8]; 0.696 in experiment [9]; 0.236 in experiment [11]; 2.27 in [16]; 0.806 in [17]; 0.171 in experiment [18]. For the same compound, the composite z-score in experiment [19] was -0.216; in [20] it was 0.922. Also, the z-score is -2.41 in experiment [7]; -1.76 (inactive) in experiment [10]; 0.0524 (inactive) in experiment [12]; 0.688 (inactive) in experiment [13]; -1.15 (inactive) in [14]; -1.58 (inactive) in experiment [15].

Turning to `COc1ccc([Si](C)(C)[C@H]2[C@H](CCn3cc([C@H](O)c4ccccc4)nn3)O[C@@]3(C(=O)N(Cc4ccc(N5CCC5=O)cc4)c4ccccc43)[C@@H]2C)cc1`, the composite z-score in [1] was 0.814; in [2], 0.578; in experiment [3], -0.441; in experiment [4], -0.116; in experiment [5] it was 1.25; in [6] it was 1.47. Further, the composite z-score in [8] is 1.18; in experiment [9], 0.264; in experiment [11], 0.826; in experiment [16], -0.503; in experiment [17], -0.128; in experiment [18] it was 0.441. The composite z-score in [19] came out at 0.489; in experiment [20], 1.83. The z-score was 0.527 in [7]; 0.465 (inactive) in experiment [10]; -3.89 (inactive) in experiment [12]; 0.572 (inactive) in experiment [13]; 0.31 (inactive) in [14]; -1.05 (inactive) in [15].

On to `O=C1c2ccccc2[C@](Cc2ccccc2I)(C(=O)NCCN2CCOCC2)[C@H](c2ccc(CO)cc2)N1Cc1ccccc1`, for which the composite z-score in experiment [1] was found to be 0.0765; in experiment [2], 1.2; in experiment [3], 0.964; in [4] it was 0.598; in [5] it was 1.26; in experiment [6] it was 0.146. Also, the composite z-score in [8] amounted to 0.98; in [9], 0.458; in experiment [11], 0.265; in [16], 1.17; in experiment [17] it was 0.444; in experiment [18] it was 0.0373. The composite z-score was determined as 0.802 in [19] and 1.21 in [20]. Further, the z-score is 0.803 in experiment [7]; -0.0588 (inactive) in experiment [10]; -1.98 (inactive) in [12]; 0.536 (inactive) in experiment [13]; 0.649 (inactive) in experiment [14]; 0.413 (inactive) in [15].

With `COCCCNC(=O)[C@]1(Cc2ccccc2CN=[N+]=[N-])N=C(c2ccc(OCCCO)cc2)O[C@@H]1c1ccccc1`, the composite z-score is 2.83 in experiment [1]; 1.19 in [2]; 0.306 in experiment [3]; 0.985 in experiment [4]; 0.547 in experiment [5]; -0.0864 in [6]. Further, the composite z-score in experiment [8] was 0.0167; in experiment [9], 0.643; in [11], 0.419; in experiment [16] it was 0.723; in experiment [17] it was -0.0736; in experiment [18], 0.214. For the same compound, the figures for the composite z-score in experiment [19] and in experiment [20] were 0.311 and -1.07, respectively. The z-score was 1.06 in experiment [7]; 0.505 (inactive) in experiment [10]; -4.93 (inactive) in [12]; -0.436 (inactive) in [13]; -0.0667 (inactive) in experiment [14]; -0.577 (inactive) in [15].
